Records with an inconclusive call do not appear. A call without a number means that no potency is given here. Activity calls are given as the source filed them. Calls come from the whole dose curve; as a rule, active = well fitted curve in the direction sought with a large enough effect in the repeat runs; inconclusive = weak or mixed curves; inactive = no such curve, though single readings can be large; an effect the other way counts as inactive or inconclusive.
How the values were obtained:
[1] = qHTS RealTime-Glo MT Cell Viability Assay in HEK293 cells - 0 hour (AID 1224880); note: nearly all actives have a fitted effect of over 45% in size; note: potency is the fitted concentration of half-maximal effect
Method in brief: (§1)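 Viable HEK293 cells reduce a cell-permeant prosubstrate; the product diffuses out and is consumed by NanoLuc in the medium to give light. Compounds went in after a 5 h incubation and plates were read over the treatment course.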

[2] = A CellTox Green Cytotoxicity Assay to monitor cytotoxicity in HEK293 cells - 32 hour (AID 1224881); note: nearly all actives have a fitted effect of over 40% in size
Method in brief: (§2)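 Fluorescence intensity, read at 0, 8, 16, 24, 32 and 40 h of compound treatment, reflected dye binding to DNA of dead HEK293 cells; compounds (23 nL, DMSO) were added 5 h after plating cells with reagent.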

[3] = A CellTox Green Cytotoxicity Assay to monitor cytotoxicity in HepG2 cells - 0 hour (AID 1224882); note: nearly all actives have a fitted effect of over 35% in size
Method in brief: (§3)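 Using 1536-well format, dye-containing HepG2 suspension was seeded, allowed 5 h at 37 C/5% CO2, dosed by pintool with compounds, positive and negative controls, and imaged for fluorescence across 40 h.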

[4] = A CellTox Green Cytotoxicity Assay to monitor cytotoxicity in HepG2 cells - 32 hour (AID 1224883); note: nearly all actives have a fitted effect of over 50% in size
Method in brief: as §3

[5] = A CellTox Green Cytotoxicity Assay to monitor cytotoxicity in HEK293 cells - 8 hour (AID 1224884); note: nearly all actives have a fitted effect of over 35% in size
Method in brief: as §2

[6] = qHTS RealTime-Glo MT Cell Viability Assay in HepG2 cells - 16 hour (AID 1224885); note: nearly all actives have a fitted effect of over 50% in size
Method in brief: (§4)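 Real-time, nonlytic viability: 600 HepG2 cells/well mixed with NanoLuc enzyme plus prosubstrate; 5 h settle, compound (DMSO) added by pintool; luminescence monitored over 40 h at 37 C.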

[7] = qHTS RealTime-Glo MT Cell Viability Assay in HEK293 cells - 24 hour (AID 1224886); note: nearly all actives have a fitted effect of over 50% in size; note: potency is the fitted concentration of half-maximal effect
Method in brief: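 Cells + reagent dispensed (600 cells/well, HEK293) → 5 h at 37 C/5% CO2 → 23 nL compound in DMSO pinned → 40 h at 37 C → luminescence read at 0, 8, 16, 24, 32, 40 h.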

[8] = qHTS RealTime-Glo MT Cell Viability Assay in HEK293 cells - 8 hour (AID 1224887); note: nearly all actives have a fitted effect of over 50% in size; note: potency is the fitted concentration of half-maximal effect
Method in brief: as §1

[9] = A CellTox Green Cytotoxicity Assay to monitor cytotoxicity in HEK293 cells - 16 hour (AID 1224888); note: nearly all actives have a fitted effect of over 35% in size
Method in brief: as §2

[10] = qHTS RealTime-Glo MT Cell Viability Assay in HepG2 cells - 0 hour (AID 1224889); note: nearly all actives have a fitted effect of over 50% in size
Method in brief: as §4

| Structure (SMILES) | Potency [1] | Potency [2] | Potency [3] | Potency [4] | Potency [5] | Potency [6] | Potency [7] | Potency [8] | Potency [9] | Potency [10] |
| --- | --- | --- | --- | --- | --- | --- | --- | --- | --- | --- |
| Cc1c(C)c2c(c(C)c1OC(=O)CCC(=O)OCCO)CC[C@@](C)(CCC[C@H](C)CCC[C@H](C)CCCC(C)C)O2 | inactive | inactive | inactive | inactive | inactive | inactive | inactive | inactive | – | – |
| Oc1cccc(Nc2ccccc2)c1 | inactive | inactive | inactive | inactive | inactive | inactive | 14.4 µM (active) | 11.4 µM (active) | inactive | inactive |
| FC(F)(F)c1ccccc1Cl | inactive | inactive | inactive | inactive | inactive | inactive | inactive | inactive | inactive | inactive |
| C=C(C)CCCC(C)CCO (stereo not drawn) | inactive | inactive | inactive | inactive | inactive | inactive | inactive | inactive | inactive | inactive |
| CCCCCCNC(=O)n1cc(F)c(=O)[nH]c1=O | inactive | inactive | inactive | inactive | inactive | inactive | inactive | inactive | inactive | inactive |
| CCn1cc(C(=O)O)c(=O)c2cc(F)c(N3CCNCC3)cc21 | inactive | inactive | inactive | inactive | inactive | inactive | inactive | inactive | inactive | inactive |
| O=C=Nc1ccc(Cl)c(Cl)c1 | inactive | inactive | inactive | inactive | inactive | inactive | inactive | inactive | inactive | inactive |
| O=C(CCc1ccc(O)cc1)c1c(O)cc(O)cc1O | 39.8 µM (active) | inactive | inactive | inactive | inactive | inactive | 39.8 µM (active) | 25.1 µM (active) | inactive | – |
| Oc1cccc(O)c1O | inactive | inactive | inactive | inactive | inactive | inactive | inactive | inactive | inactive | inactive |
| O=C1c2ccccc2C(=O)c2c(O)c(O)cc(O)c21 | inactive | inactive | inactive | inactive | inactive | inactive | inactive | inactive | inactive | inactive |
| OC(CCN1CCCC1)(c1ccccc1)C1CCCCC1 (stereo not drawn) | inactive | inactive | inactive | inactive | inactive | inactive | inactive | inactive | inactive | inactive |
| CCCCCCCCOc1ccc(C(=O)O)cc1 | inactive | inactive | inactive | inactive | inactive | inactive | inactive | inactive | inactive | – |
| COC(=O)CS | inactive | inactive | inactive | inactive | inactive | inactive | inactive | inactive | inactive | inactive |
| CC(=O)Nc1cc(S(=O)(=O)O)cc2cc(S(=O)(=O)O)c(N=Nc3ccccc3)c(O)c12 | inactive | inactive | inactive | inactive | inactive | inactive | inactive | inactive | inactive | – |
| O=C1NCCN1CCO | inactive | inactive | inactive | inactive | inactive | inactive | inactive | inactive | inactive | inactive |
| CCCCCCCC/C=C\CCCCCCCCCCCC(=O)O | inactive | inactive | inactive | inactive | inactive | inactive | inactive | inactive | inactive | – |
| CC(=O)c1cc2ccccc2s1 | inactive | inactive | inactive | inactive | inactive | inactive | inactive | inactive | – | – |
| Cc1cc(C)cc(N)c1 | inactive | inactive | inactive | inactive | inactive | inactive | inactive | inactive | inactive | inactive |
| CCC(C)COC(C)=O (stereo not drawn) | inactive | inactive | inactive | inactive | inactive | inactive | inactive | – | inactive | inactive |
| O=[N+]([O-])c1ccc(O/N=C/c2cc(Br)c(O)c(Br)c2)c([N+](=O)[O-])c1 | inactive | inactive | inactive | inactive | inactive | inactive | 48.7 µM (active) | – | inactive | inactive |
| C=C(C)C(=O)OCCCCCCCCCCCCC | inactive | inactive | inactive | inactive | inactive | inactive | inactive | inactive | inactive | inactive |
| CC1CC(OC(=O)C(O)c2ccccc2)CC(C)(C)N1C (stereo not drawn) | inactive | inactive | inactive | inactive | inactive | inactive | inactive | – | inactive | inactive |
| N#CCCN(CCO)CCO | inactive | inactive | inactive | inactive | inactive | inactive | inactive | inactive | inactive | inactive |
| O=C(O)C[C@H](NC(=O)OCc1ccccc1)C(=O)O | inactive | inactive | inactive | inactive | inactive | inactive | inactive | – | inactive | inactive |
